Screening data (PubChem BioAssay)
This is a sample that favours compounds with a hit; in the whole collection about 2% have one here.
TDP43 rescue: rescues yeast growth from TDP-43 toxicity; TDP-43 expressing yeast growth rescue, BacTiter-Glo, 24 h; Potency, µM (doses to about 46.1 µM), without a hit: top-dose growth rescue (activation), hits mostly activators; actives 1.8% (n = 410,000); AID 652104; note: potency is the fitted concentration of half-maximal effect; % of control where 0% means no effect; nearly all actives have a fitted effect of over 50% in size
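Luminescence from BacTiter-Glo reports growth of TDP-43-expressing yeast after 24 hr at 30 deg C with compound. Cells were raffinose-pregrown to mid-log, then seeded in galactose medium at OD600=0.02.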
mIDH1 inhibitor: human IDH1 R132H inhibition; actives 0.093% (n = 390,000); Potency, µM (titrated, usually from 76.6 µM), for the others: top-dose activity change, negative = inhibition, usual class: inhibitors; O75874; IDH1-R132H enzyme, NADPH consumption, diaphorase/resazurin fluorescence; note: potency is the fitted concentration of half-maximal effect; % is set by controls: 0 for no effect and ±100 for the full control effect; nearly all actives have a fitted effect of over 65% in size
Target sequence (O75874 whole entry R132H, stated change not applied): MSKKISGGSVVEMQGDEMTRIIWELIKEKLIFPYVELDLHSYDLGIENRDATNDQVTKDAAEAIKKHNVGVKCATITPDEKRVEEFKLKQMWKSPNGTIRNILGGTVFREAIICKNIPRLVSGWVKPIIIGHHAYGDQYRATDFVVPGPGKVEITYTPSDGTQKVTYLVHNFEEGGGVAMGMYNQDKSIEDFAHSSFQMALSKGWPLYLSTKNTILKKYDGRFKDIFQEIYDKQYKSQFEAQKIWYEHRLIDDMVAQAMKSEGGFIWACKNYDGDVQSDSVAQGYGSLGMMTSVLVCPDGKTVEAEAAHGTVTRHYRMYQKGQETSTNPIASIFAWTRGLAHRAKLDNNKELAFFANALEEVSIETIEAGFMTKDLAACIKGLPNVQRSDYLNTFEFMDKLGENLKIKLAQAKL
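IDH1-R132H (0.5 ug/mL dispensed) in pH 7.5 Tris buffer was preincubated 30 min with compound, then given a substrate mix of 0.016 mM NADPH and 2 mM alpha-KG for 80 min at room temperature; remaining NADPH was read by diaphorase/resazurin fluorescence.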
Abeta yeast res: A-beta toxicity reversal in yeast; yeast expressing A-beta42, growth rescue, OD600, 48 h; response scale: 0% DMSO, 100% iron-clioquinol control; Potency, µM (titrated, usually from 46.1 µM), hits mostly activators; actives 0.063% (n = 410,000); note: potency is the fitted concentration of half-maximal effect; nearly all actives have a fitted effect of over 55% in size
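Growth rescue measured by 600 nm absorbance after 48 h yeast culture at 30 C with compound. Values normalized between DMSO and an equimolar ferric chloride plus clioquinol control.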
LDHA block: blocks human lactate dehydrogenase A; activity change, % (values are at about 110 or 230 µM); AID 1347041; actives 0.15% (n = 480,000); purified LDHA, NADH/diaphorase-resazurin fluorescence; active compounds read low; P00338; in the data active = activity change below about -30%; inconclusive = mostly about -25% to -30%;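 note: plate controls were DMSO wells for no effect and wells without enzyme for full effect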
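Human LDH5 (2 nM) was incubated with 0.06 mM NADH and 0.2 mM pyruvate for 5 min at room temperature in Tris pH 7.4. Remaining NADH was coupled through diaphorase/resazurin, and resorufin fluorescence was read at 0 and 20 min.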
aSyn rescue: rescues yeast growth from alpha-synuclein toxicity; actives 0.14% (n = 370,000); Yeast expressing alpha-synuclein, growth rescue, BacTiter-Glo, 24 h; Potency, µM (top dose mostly 46.1 µM), inactives show at the highest dose growth rescue (activation), hits mostly activators; AID 652106; note: potency is the fitted concentration of half-maximal effect; % of control where 0% means no effect; nearly all actives have a fitted effect of over 65% in size
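Galactose-induced alpha-syn yeast (OD600=0.02, raffinose-pregrown) + pinned cpd, 24 hr, 30 deg C; growth by BacTiter-Glo luminescence. Growth restoration scores as activation.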
FUS yeast rescue: FUS proteinopathy suppression in yeast; S. cerevisiae FUS-expressing, growth rescue, OD600, 24 h; Potency, µM (doses to about 76.6 µM), usual class: activators; actives 0.24% (n = 390,000);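 note: potency is the fitted concentration of half-maximal effect; plate controls were DMSO vehicle for no effect and reference control for full effect; nearly all actives have a fitted effect of over 55% in size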
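Yeast FUS proteinopathy model; galactose-induced FUS (2%), starting OD 0.005. Cpds in dilution series, 24hr, 30C, 99% humidity. Abs 600 nm growth. Pos ctrl CP55940 (top 92uM final); neg ctrl DMSO.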
Numbers without * were called inactive; i = inactive; ? = inconclusive; · = no result given; [ ] = remark or other dose. Unless noted, calls come from the whole dose curve; as a rule, active = well fitted curve in the direction sought with a large enough effect; inconclusive = small, poorly fitted or top-dose-only effect, or another doubt; inactive = no such curve, though single readings can be large; an effect the other way counts as inactive or inconclusive.

SMILES	TDP43 rescue	mIDH1 inhibitor	Abeta yeast res	LDHA block	aSyn rescue	FUS yeast rescue
Cc1cc(Cl)cc(C)c1OCC(=O)N1CCN(c2ncccn2)CC1	13µM*	-4%	i	-6	0%	i
COC(=O)/C=C1\OCc2cc(OC)c(OCc3ccccc3)cc21	26%	·	i	-3	-12%	i
Cc1[nH]c2ccccc2c1/C=N/n1cnnc1	-4%	-3%	i	-3	-15%	i
C/C(CCc1oc2ccc(C)cc2c1-c1ccc(C)o1)=N\O	·	·	·	0	·	·
c1ccc(COc2ccc(-c3cc4nc(NCc5ccc6c(c5)OCO6)ccn4n3)cc2)cc1	30%	·	i	-4	-16%	i
CC1CCCN(S(=O)(=O)c2ccc(C(=O)Nc3nnc(-c4ccco4)o3)cc2)C1 (stereo not given)	27%	3%	i	-3	3%	i
O=C(NCCc1ccccc1)OCc1ccccc1	·	·	·	1	·	·
Cc1cccc(C)c1-n1c(C)cc(/C=N/NC(N)=S)c1C	11µM*	-11%	?	-5	9%	?
Cc1ccc(S(=O)(=O)N2CCN(c3ncnc4sccc34)CC2)cc1C	11µM*	7%	i	-5	7%	i
O=C(NCCc1ccc(F)cc1)c1cc(=O)c2ccccc2o1	22µM*	8%	i	-7	14%	i
COc1cccc(-c2cccc(-c3nc(C(=O)Nc4ccc(-c5ccccc5)cc4)cc4c3[C@H](CCO)N(S(=O)C(C)(C)C)C4)c2)c1 (stereo not given in full)	0%	·	i	-2	-15%	28µM*
COc1ccc(CCC(=O)NCCc2csc(-c3cccc(C)c3)n2)cc1	?	-9%	i	-2	·	i
CC1(C)c2ssc(=S)c2-c2ccccc2N1C(=O)CSC1=NCCS1	35µM*	3%	i	-7	14%	i
FC(F)(F)c1cccc(CSc2cccc3cccnc23)c1	·	·	·	0	·	·
N#Cc1cccc(NC(=O)COc2ccc(C(=O)c3ccccc3)cc2)c1	·	·	·	2	·	·
CCCOC(=O)c1cccc(Nc2nc(CCC)cc(=O)[nH]2)c1	18µM*	12%	i	-6	·	?
COc1ccccc1Oc1c(C)oc2cc(OCC(=O)Nc3ccc(C)cc3C)ccc2c1=O	·	·	·	-4	·	·
COc1cc(C(=O)Nc2ccc3oc(-c4ccc(C)c(Br)c4)nc3c2)cc(OC)c1OC	10µM*	20%	i	1	·	i
COc1ccccc1C(=O)N1CCN(C2CCN(Cc3ccccc3)CC2)CC1	7%	4%	i	-16	6%	i
CN=c1sc2c(n1C)C(=O)c1ccccc1C2=O	11µM*	2%	i	38	3%	·
N#Cc1cccc2c1-c1ccccc1/C2=N/NC(N)=S	11µM*	0%	i	-15	-8%	i
O=C(c1cc(COc2ccc(F)cc2Cl)on1)N1CCN(c2cnccn2)CC1	32µM*	9%	i	0	1%	·
CC(C)c1c(C(=O)N/N=C/c2ccc3c(c2)OCO3)nnn1-c1nonc1N	11%	-8%	i	-10	-6%	i
Clc1ccccc1C1=Nn2c(nnc2-c2ccncc2)SC1	11µM*	-7%	i	-4	10%	i
CCOc1ccccc1C(=O)Nc1cc(Cl)ccc1O	2.8µM*	10%	i	-2	-35%	i
SMILES	TDP43 rescue	mIDH1 inhibitor	Abeta yeast res	LDHA block	aSyn rescue	FUS yeast rescue
O=C1c2ccccc2C2(c3ccccc3)N1CCN2C(=O)C(Cl)(Cl)Cl (stereo not given)	13µM*	-8%	i	-2	5%	i
CCOC(=O)c1nc(NCCc2ccccc2)sc1C	13µM*	3%	i	-7	-17%	i
Cc1noc(NS(=O)(=O)c2ccc(NC(=O)CC34CC5CC(CC(Br)(C5)C3)C4)cc2)c1C	2%	-7%	i	-46*	3%	i
COc1ccc(-c2nc(Cn3c(SCc4cccc(F)c4)nc4cccnc43)c(C)o2)cc1	20µM*	-9%	i	-2	·	?
O=C(COC(=O)CC(c1ccccc1)c1ccccc1)Nc1ccc(N2CCOCC2)cc1	·	·	·	10	·	·
CCOC(=O)N1CCC(N2CCN(S(=O)(=O)c3ccc(C)cc3)CC2)CC1	-13%	7%	i	-22	-7%	i
COC(=O)c1sccc1NC(=O)Nc1cc(OC)ccc1OC	18µM*	19%	i	0	9%	i
Cc1ccc(C=Nc2ccc(Nc3ccccc3)cc2)s1	·	·	·	-17	·	·
CC1CC(C)CN(C(=O)C(NS(=O)(=O)c2ccc(Br)s2)c2ccccc2)C1 (stereo not given)	14µM*	2%	i	-1	-2%	i
COc1cc2cc(C(c3nnnn3C(C)(C)C)N3CCc4ccccc43)c(=O)[nH]c2cc1OC (stereo not given)	-22%	0%	i	0	10%	28µM*
COc1ccc(C(=O)N2CCN(C3CCN(Cc4ccccc4)CC3)CC2)cc1OC	7%	-1%	i	-40*	-12%	·
O=C(Nc1ccc(Cl)cc1)c1ccc2c(Cl)c3c(nc2c1)CCCC3	·	·	·	7	·	·
CCCn1c(=O)[nH]c(=O)c2c1nc(CCc1ccccc1)c(=O)n2CCOC	·	·	·	9	·	·
Cc1ccc(S(=O)(=O)N2CCN(C(=O)CCN3C(=O)c4ccccc4C3=O)CC2)cc1C	16µM*	13%	i	-13	2%	i
CC(Oc1ccccc1)C(=O)Nc1ccc(C(=O)OCc2cc(=O)n3ccsc3n2)cc1 (stereo not given)	20µM*	3%	i	2	·	?
O=C(CNC(=O)c1ccccc1Br)N/N=C/c1cc(Br)ccc1O	-3%	-3%	i	-9	3%	i
COc1ccccc1Cc1c(-c2ccccc2)nc2ccc(Br)cn12	35µM*	·	i	-4	-1%	i
O=c1c(N2CCN(Cc3ccccc3)CC2)csc2ccc(Br)cc12	·	·	·	2	·	·
COc1cc(/C=C2\C(=O)ON=C2c2ccc(Cl)cc2)ccc1O	?	-11%	i	-10	4%	?
COC(=O)CNC(=O)c1cc(-c2ccco2)nc2ccccc12	·	·	·	5	·	·
COc1ccccc1N1CCN(C(=O)c2onc(C)c2Cl)CC1	?	-2%	i	-5	-8%	i
CC1(C(=O)NCc2ccc(C(F)(F)F)cc2)CCN1Cc1ccc(-c2ccccc2)o1 (stereo not given)	19%	·	i	3	16µM*	?
Cc1ccccc1-c1cccc([C@@H]2C[C@H]3[C@H](CON3C)CN2Cc2cc(Cl)cc(Cl)c2)c1	20µM*	-1%[38.3 µM]	i	0	-1%	i
Cc1cc(Cl)ccc1NC(=O)c1ccc(NC(=O)C2=CSCCO2)cc1	·	·	·	-5	·	·
CC1=Nc2cc(C(=O)N3CCCC3)ccc2Sc2c(C)ccc(C)c21	13%	7%	·	1	?	?
CN(C)CCN(C(=O)c1ccc2c(c1)OCCO2)c1nc2c(Cl)cccc2s1	-14%	8%	i	-3	6%	i
